Six compounds from PubChem BioAssay (NCATS) can be followed below.

Test [1] has as its target Lysosomal acid glucosylceramidase (Homo sapiens) (UniProt P04062). In words: Glucocerebrosidase-p2 (AID 348; in the data active means potency below about 10 µM; further: potency means the concentration at half of the fitted maximal effect). As to conditions: purified GBA, blue fluorogenic substrate, 40 min. The method, boiled down: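 Normal human glucocerebrosidase (0.2 nM) with blue fluorogenic substrate (80 uM final) in citrate/phosphate pH 5.9 with 10mM sodium taurocholate, 0.01% tween-20; 40 min RT, NaOH/glycine stop; fluorescence Ex 365/Em 440; AC50 from a titration from 0.6 nM upwards.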

A short description of test [2]: AP1 Signaling Pathway (AID 357; active means well fitted curve in either direction with a large enough effect, not every such curve was filed as active; further: on the % scale 0 is the no-effect control and ±100 the full control effect). To be noted: ME-180 AP-1-bla reporter, EGF-induced, beta-lactamase ratio, 5 h; at 7.69 µM (top of the series) unless noted. The method, boiled down:
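AP-1-bla ME-180 cells with beta-lactamase reporter under AP-1 response element, stimulated with EC50 EGF; compounds titrated, 5 hours at 37 degrees Celsius. CCF4 read at 460/530 nm ratio; positive and negative modulators judged by AC50.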

The target in test [3] is Cytochrome P450 1A2 (Homo sapiens) (UniProt P05177). In words: p450-cyp1a2 (AID 410; calls by dose curve; further: potency means the concentration at half of the fitted maximal effect). An outline of the steps:
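20nM CYP1A2, 100uM Luciferin-ME (=Km), 100mM KPO4; cpd 10 min RT; +NADPH regen, 60 min RT; stop/detect 20 min; luminescence. Normalized to furafylline 57 uM = full inhibition.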

Test [4] is described as follows: NFAT Signaling Pathway (AID 444; active means well fitted curve in either direction with a large enough effect, not every such curve was filed as active;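 further: carbachol stimulus at about its EC50 of 1 µM final; on the % scale 0 is the no-effect control and ±100 the full control effect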). To be noted: Jurkat NFAT-bla M1, carbachol, beta-lactamase ratio, 5 h; at 7.69 µM (top of the series) unless noted. An outline of the steps:
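Jurkat cells carrying an NFAT-driven β-lactamase reporter and co-transfected muscarinic M1 receptor were treated with compound plus carbachol (1 uM final, an EC50 level) for 5 h at 37 °C. CCF4 loading followed for 1 h at RT; 460/530 nm ratio gave %activity.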

Test [5] is described as follows: Stat Signaling Pathway (AID 446; active means well fitted curve in either direction with a large enough effect, not every such curve was filed as active;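 further: ME-180 cervical cancer cells given 40 pM IL-6 alongside compound; SIE-controlled beta-lactamase reporter measured as 460/530 nm FRET emission ratio; on the % scale 0 is the no-effect control and ±100 the full control effect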). To be noted: ME-180 (cervical carcinoma) SIE beta-lactamase reporter, IL-6 stimulated, 5 h; at 7.69 µM (top of the series) unless noted. An outline of the steps:
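Emission at 460 and 530 nm (excitation 405 nm) reports SIE-controlled beta-lactamase in ME-180 cells. Cells received compound with 40 pM IL-6 for 5 hrs at 37 C; data scaled between 300 pM IL-6 and 125 nM JAK-inhibitor controls.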

For test [6], the target named is Glucocorticoid receptor (Homo sapiens) (UniProt P04150). Put plainly: GR-GFP Redistribution (AID 450;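 active means compounds whose dose series gives a full or clear partial fitted curve of increased nuclear translocation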; further: potency means the concentration at half of the fitted maximal effect). To be noted: U2OS GR-GFP nuclear translocation, laser cytometry, 2 h.
Sequence of Glucocorticoid receptor (Homo sapiens) (P04150 whole entry, looked up): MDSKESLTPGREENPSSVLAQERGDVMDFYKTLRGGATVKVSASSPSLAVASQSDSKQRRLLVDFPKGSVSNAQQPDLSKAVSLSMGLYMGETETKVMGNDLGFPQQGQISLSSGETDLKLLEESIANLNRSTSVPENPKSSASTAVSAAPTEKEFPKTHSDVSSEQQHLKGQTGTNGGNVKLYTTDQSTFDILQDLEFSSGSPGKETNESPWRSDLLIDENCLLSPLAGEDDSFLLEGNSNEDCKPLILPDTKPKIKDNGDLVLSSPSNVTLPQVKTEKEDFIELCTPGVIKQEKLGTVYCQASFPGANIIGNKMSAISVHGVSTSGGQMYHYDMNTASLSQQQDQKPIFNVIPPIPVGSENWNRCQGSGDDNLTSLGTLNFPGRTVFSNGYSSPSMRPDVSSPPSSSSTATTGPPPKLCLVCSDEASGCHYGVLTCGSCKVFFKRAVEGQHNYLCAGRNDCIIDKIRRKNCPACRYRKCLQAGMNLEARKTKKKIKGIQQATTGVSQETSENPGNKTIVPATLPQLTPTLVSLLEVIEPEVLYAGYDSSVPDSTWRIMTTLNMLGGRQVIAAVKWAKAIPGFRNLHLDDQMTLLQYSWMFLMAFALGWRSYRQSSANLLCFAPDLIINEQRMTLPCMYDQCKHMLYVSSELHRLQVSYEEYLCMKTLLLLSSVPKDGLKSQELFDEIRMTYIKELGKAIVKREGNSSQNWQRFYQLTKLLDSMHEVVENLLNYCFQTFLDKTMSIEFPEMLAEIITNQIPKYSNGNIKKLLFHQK
Test [7] has the same target. In words: GR-EFC Redistribution (AID 451; calls by dose curve; further: potency means the concentration at half of the fitted maximal effect). As to conditions: CHO-K1 GR-EFC translocation, beta-gal luminescence, 2 h. The method, boiled down:
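CHO-K1 cells stably expressing nuclear-localized β-gal enzyme acceptor and GR fused C-terminally to the enzyme donor fragment; ligand-driven nuclear translocation restores β-gal by complementation. Compounds titrated up to 46 uM final, 2 h at 37 °C; luminescence read.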

Test [8] addresses Mitogen-activated protein kinase 10 (Mus musculus) (UniProt Q61831). Put plainly: JNK3 AlphaScreen Assay (AID 530; active means well fitted curve in either direction with a large enough effect, not every such curve was filed as active;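 further: kinase came from lysate of stimulated human HepG2 cells; signal reports phosphorylation of biotinylated GST-cJun 1-79 at Ser73 with 10 µM ATP; on the % scale 0 is the no-effect control and ±100 the full control effect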). An outline of the steps: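 Biotinylated GST-cJun(1-79) served as substrate for JNK3 in HepG2 lysates stimulated with IL-1beta and TNF-alpha. ATP was 10 uM final, pH 7.6. Ser73 phosphorylation was quantified by AlphaScreen (680 nm excitation).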
(Alpha assays give light when donor and acceptor beads are brought close together.)

Test [9] has as its target 3',5'-cyclic-AMP phosphodiesterase 4B (Homo sapiens) (UniProt Q07343). Put plainly: qHTS Assay for Inhibitors of PDE-IV (AID 607; active means well fitted activation curve with a large enough effect in the main read-out, with a control signal flat, not every such curve was filed as active; further: % of control where 0% means no effect). An outline of the steps:
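The readout is membrane depolarisation from a cAMP-sensing CNG channel, detected with a potential dye at ex 535/em 590. Cells were HEK293-derived (endogenous PDE-IV) at 1000 cells/well, titrated up to 22.9 uM final.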
(In qHTS, concentration-response curves come from the screen itself.)

The target of test [10] is Cytochrome P450 3A4 (Homo sapiens) (UniProt P08684). Put plainly: qHTS Assay for Activators of Cytochrome P450 3A4 (AID 885). Further: nearly all actives have a fitted effect of over 65% in size. The method, boiled down: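 Activators are scored by enhanced luminescence from CYP3A4 conversion of luciferin-PPXE (25uM, equal to KM) to luciferin, after 60 min at RT with an NADPH-regenerating system.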
Sequence of Cytochrome P450 3A4 (Homo sapiens) (P08684 whole entry, looked up): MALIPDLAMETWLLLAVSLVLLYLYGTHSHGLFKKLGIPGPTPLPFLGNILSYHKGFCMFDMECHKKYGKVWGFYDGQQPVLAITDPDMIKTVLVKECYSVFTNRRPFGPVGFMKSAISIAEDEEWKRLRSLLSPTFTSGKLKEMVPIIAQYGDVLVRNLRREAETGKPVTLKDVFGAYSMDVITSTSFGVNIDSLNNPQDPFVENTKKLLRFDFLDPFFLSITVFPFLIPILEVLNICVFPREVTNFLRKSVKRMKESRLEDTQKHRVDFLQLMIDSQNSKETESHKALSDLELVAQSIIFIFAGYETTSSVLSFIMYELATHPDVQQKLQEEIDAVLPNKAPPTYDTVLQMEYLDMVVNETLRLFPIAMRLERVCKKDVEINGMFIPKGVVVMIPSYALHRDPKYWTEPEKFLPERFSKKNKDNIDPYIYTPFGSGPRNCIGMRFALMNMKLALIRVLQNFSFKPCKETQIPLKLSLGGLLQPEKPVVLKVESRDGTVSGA
Test [11] concerns the target Cytochrome P450 2C19 (Homo sapiens) (UniProt P33261). Put plainly: qHTS Assay for Inhibitors and Substrates of Cytochrome P450 2C19 (AID 899). Further: potency means the concentration at half of the fitted maximal effect; nearly all actives have a fitted effect of over 60% in size. An outline of the steps: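 NADPH-dependent conversion of Luciferin-H EGE (10uM, at KM) by 5nM enzyme in 50mM KPO4, 60 min at 37C following 10 min compound preincubation. Stopped with luciferin detection buffer; luminescence read after 20 min.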

The target in test [12] is Dual specificity protein kinase CLK4 (Homo sapiens) (UniProt Q9HAZ1). Put plainly: qHTS Assay for Inhibitors of CDC-like Kinase 4 (Kinase-Glo Assay) (AID 1770). Further: potency means the concentration at half of the fitted maximal effect; nearly all actives have a fitted effect of over 65% in size. The method, boiled down:
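25 nM Clk4 with 100 uM RS repeat peptide and 1 uM ATP (final) in Tris pH7.5, 10 mM MgCl2, 4.5 h at room temperature. Remaining ATP measured by Kinase-Glo luciferase luminescence.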

Test [13] has the same target. In words: qHTS Assay for Inhibitors of CDC-like Kinase 4 (ADP-Glo Assay) (AID 1771). Further: potency means the concentration at half of the fitted maximal effect; nearly all actives have a fitted effect of over 70% in size. An outline of the steps:
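25 nM Clk4, 100 uM RS peptide, 1 uM ATP (final); 2 mM MgCl2, 0.5 mM EGTA, 2.5 mM DTT, 0.01% Triton X-100; 1 hr RT. ADP-Glo readout: ATP depletion 45 min, conversion/luciferase 30 min, luminescence.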

The target in test [14] is Ubiquitin carboxyl-terminal hydrolase 1 (Homo sapiens) (UniProt O94782). In words: Inhibitors of USP1/UAF1: Pilot qHTS (AID 504865).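 Further: rhodamine fluorescence freed from ubiquitin-rhodamine substrate followed over time; top concentration of the series differs between compounds; on the % scale 0 is the no-effect control and ±100 the full control effect; nearly all actives have a fitted effect of over 35% in size.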 The method, boiled down:
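USP1/UAF1 complex at 1 nM preincubated 15 min at room temperature with compound, then Ub-Rho substrate added at 150 nM final. Fluorescence (480/540 nm) read kinetically in 50 mM HEPES pH 7.8, 0.5 mM EDTA, 1 mM TCEP, 0.1 mg/ml BSA, 0.01% Tween-20.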

Test [15] in a line: Primary qHTS for small molecule stabilizers of the endoplasmic reticulum resident proteome: Secreted ER Calcium Modulated Protein (SERCaMP) assay (AID 1508630). Further: on the % scale 0 is the no-effect control and ±100 the full control effect. An outline of the steps: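 The SH-SY5Y reporter protocol was run at 3 concentrations up to 38.3 uM (primary) or 11 concentrations (follow-up): 16 h compound, 100 nM thapsigargin for 4 h, then extracellular luciferase luminescence.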

Test [16] addresses Cytochrome P450 3A4 (Homo sapiens) (UniProt P08684). In words: qHTS Assay for Inhibitors and Substrates of Cytochrome P450 3A4 (AID 884). Further: potency means the concentration at half of the fitted maximal effect; nearly all actives have a fitted effect of over 50% in size. The method, boiled down: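 Luminescent readout of luciferin produced by CYP3A4 (20 nM) dealkylation of Luciferin-PPXE, 25 uM (its KM). NADPH-driven reaction ran 60 min at RT after 10 min compound preincubation; data scaled to 57 uM ketoconazole as 100% inhibition.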

Test [17] deals with Cytochrome P450 2D6 (Homo sapiens) (UniProt P10635). In words: qHTS Assay for Inhibitors and Substrates of Cytochrome P450 2D6 (AID 891). Further: potency means the concentration at half of the fitted maximal effect; nearly all actives have a fitted effect of over 60% in size. An outline of the steps:
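Luminescent read-out of luciferin formed by 5 nM human CYP2D6 demethylating 30 uM Luciferin-ME EGE (Km level) over 60 min at room temperature after NADPH regeneration addition. Data normalized to full inhibition by 1.43 uM quinidine.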

Values without a mark were called inactive. Inconclusive results are not listed. Active and inactive are the calls of the source. Unless noted, the call rests on the fitted dose curve; in most records, active means well fitted curve in the direction sought with a large enough effect; inconclusive means small, poorly fitted or top-dose-only effect, or another doubt; inactive means no such curve, though single readings can be large; an effect the other way counts as inactive or inconclusive.

Sequence of Dual specificity protein kinase CLK4 (Homo sapiens) (Q9HAZ1 whole entry, looked up): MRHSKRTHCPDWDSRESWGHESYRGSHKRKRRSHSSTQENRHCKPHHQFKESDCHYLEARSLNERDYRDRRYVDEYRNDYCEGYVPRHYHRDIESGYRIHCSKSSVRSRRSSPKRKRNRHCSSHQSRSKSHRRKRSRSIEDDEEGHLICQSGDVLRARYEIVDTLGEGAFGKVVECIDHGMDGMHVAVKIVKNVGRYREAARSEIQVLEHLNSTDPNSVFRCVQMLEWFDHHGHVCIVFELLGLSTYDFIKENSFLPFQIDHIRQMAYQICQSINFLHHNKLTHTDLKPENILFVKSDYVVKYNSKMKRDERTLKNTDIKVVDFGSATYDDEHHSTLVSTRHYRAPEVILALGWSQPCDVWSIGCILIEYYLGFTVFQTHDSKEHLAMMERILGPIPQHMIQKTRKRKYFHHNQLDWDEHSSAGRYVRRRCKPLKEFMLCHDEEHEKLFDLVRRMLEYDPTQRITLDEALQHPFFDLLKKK
Sequence of Lysosomal acid glucosylceramidase (Homo sapiens) (P04062 whole entry, looked up): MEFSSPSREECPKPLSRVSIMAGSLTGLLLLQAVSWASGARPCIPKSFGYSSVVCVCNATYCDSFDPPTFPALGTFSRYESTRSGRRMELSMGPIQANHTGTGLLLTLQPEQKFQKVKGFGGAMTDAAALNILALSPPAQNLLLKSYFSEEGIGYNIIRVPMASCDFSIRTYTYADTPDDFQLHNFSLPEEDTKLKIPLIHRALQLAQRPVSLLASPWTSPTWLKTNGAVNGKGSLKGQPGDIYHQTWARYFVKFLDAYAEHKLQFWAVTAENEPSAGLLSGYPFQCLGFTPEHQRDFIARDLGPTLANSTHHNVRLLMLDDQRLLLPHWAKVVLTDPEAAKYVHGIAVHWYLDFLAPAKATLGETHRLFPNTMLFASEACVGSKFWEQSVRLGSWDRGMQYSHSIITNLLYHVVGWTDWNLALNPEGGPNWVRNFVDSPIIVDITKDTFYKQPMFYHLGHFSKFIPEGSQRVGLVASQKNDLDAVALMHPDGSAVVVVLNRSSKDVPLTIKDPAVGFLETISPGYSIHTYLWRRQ
Sequence of 3',5'-cyclic-AMP phosphodiesterase 4B (Homo sapiens) (Q07343 whole entry, looked up): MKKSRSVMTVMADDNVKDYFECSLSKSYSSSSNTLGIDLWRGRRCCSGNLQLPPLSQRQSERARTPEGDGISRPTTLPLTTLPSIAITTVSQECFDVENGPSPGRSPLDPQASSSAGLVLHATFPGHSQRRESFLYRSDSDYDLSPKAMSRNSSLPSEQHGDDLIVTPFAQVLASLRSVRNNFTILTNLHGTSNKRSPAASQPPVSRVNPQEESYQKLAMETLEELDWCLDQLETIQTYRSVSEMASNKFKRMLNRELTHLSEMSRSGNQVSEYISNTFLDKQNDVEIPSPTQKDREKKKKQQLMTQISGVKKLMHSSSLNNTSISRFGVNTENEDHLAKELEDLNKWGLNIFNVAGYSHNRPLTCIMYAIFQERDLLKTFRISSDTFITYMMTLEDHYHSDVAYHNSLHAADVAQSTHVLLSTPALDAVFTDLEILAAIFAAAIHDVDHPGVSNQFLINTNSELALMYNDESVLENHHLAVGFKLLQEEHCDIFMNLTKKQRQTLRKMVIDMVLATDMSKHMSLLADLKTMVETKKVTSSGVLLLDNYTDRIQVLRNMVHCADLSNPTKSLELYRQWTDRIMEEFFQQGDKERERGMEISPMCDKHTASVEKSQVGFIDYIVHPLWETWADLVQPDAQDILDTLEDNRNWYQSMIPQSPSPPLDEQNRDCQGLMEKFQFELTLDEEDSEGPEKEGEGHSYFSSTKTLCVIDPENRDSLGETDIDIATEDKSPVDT
Sequence of Ubiquitin carboxyl-terminal hydrolase 1 (Homo sapiens) (O94782 whole entry, looked up): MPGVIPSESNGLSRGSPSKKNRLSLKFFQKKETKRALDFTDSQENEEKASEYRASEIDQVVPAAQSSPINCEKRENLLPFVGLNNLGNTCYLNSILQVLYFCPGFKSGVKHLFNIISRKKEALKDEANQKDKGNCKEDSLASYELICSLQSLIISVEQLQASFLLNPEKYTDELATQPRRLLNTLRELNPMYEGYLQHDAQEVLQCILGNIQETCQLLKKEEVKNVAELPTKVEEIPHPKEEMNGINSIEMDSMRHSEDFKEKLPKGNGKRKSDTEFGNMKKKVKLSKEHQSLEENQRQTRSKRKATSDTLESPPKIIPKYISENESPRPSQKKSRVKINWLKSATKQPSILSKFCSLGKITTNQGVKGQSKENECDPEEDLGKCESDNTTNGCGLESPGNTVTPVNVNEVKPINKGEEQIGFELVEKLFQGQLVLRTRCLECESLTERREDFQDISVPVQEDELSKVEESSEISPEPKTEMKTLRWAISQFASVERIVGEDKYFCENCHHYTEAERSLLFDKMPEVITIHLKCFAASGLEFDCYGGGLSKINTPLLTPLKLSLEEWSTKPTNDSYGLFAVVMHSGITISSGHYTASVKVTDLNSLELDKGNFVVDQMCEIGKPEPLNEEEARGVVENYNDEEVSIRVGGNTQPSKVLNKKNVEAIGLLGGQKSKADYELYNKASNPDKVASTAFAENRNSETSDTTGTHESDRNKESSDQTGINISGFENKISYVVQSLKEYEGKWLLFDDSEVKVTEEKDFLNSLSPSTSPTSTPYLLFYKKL
Sequence of Cytochrome P450 1A2 (Homo sapiens) (P05177 whole entry, looked up): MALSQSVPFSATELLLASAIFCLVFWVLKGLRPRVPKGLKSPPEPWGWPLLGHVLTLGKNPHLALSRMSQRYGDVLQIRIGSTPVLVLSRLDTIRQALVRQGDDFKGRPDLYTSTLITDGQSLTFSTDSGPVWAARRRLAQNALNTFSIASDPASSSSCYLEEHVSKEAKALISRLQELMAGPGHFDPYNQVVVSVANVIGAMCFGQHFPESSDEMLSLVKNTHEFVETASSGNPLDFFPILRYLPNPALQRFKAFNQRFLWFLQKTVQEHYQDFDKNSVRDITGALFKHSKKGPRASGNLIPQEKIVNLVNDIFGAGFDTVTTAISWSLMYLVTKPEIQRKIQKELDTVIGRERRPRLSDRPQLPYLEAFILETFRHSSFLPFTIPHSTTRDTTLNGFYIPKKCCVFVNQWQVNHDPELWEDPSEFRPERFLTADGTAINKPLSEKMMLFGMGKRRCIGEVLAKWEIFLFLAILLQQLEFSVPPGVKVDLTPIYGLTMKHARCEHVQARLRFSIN
Sequence of Cytochrome P450 2D6 (Homo sapiens) (P10635 whole entry, looked up): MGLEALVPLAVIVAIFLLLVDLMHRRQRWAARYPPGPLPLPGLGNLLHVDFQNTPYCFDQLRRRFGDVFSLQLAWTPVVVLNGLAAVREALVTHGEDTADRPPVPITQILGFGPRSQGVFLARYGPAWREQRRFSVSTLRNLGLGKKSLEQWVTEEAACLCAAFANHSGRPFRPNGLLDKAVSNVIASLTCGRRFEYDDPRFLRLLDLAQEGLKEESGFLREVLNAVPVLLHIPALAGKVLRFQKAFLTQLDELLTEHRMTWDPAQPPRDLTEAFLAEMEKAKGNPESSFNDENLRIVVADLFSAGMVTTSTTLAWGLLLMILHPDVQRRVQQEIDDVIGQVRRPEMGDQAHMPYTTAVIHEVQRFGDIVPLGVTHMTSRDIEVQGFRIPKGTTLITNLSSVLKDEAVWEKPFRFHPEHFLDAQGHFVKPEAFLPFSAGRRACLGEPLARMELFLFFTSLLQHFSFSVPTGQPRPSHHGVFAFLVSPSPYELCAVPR

On to `COc1cccc(-c2cc(NCc3ccccc3OC)ncn2)c1`, for which the Potency in test [1] was above 11.4 µM; in test [3] it was 1.26 µM (active); in test [6], above 46 µM; in test [7], above 46 µM; in [11], 7.94 µM (active); in test [12] it was 15.8 µM (active). Moreover, the Potency in test [13] was 28.2 µM (active). The activity change, negative = inhibition in test [2] was -14.5%; in test [4] it was 6.41%. Besides, the activity, negative = inhibition in test [5] is -1.37%. Further, the Potency entry in test [8], in test [9], in test [10] and in test [14] was “inactive” throughout. Also, in test [15], the result was inactive.

For the compound `c1cncc(-c2cc(NCc3cccs3)ncn2)c1`, the Potency in test [1] is above 11.4 µM; in [3], 1 µM (active); in test [6], above 46 µM; in test [7], above 46 µM; in test [16] it was 2.51 µM (active); in test [12] it was 25.1 µM (active). In addition, in test [13], the Potency is 28.2 µM (active). Besides, the activity change, negative = inhibition in test [2] was 19%; in test [4] it was 11.4%. Moreover, the activity, negative = inhibition in test [5] is 7.74%. The Potency entry in [8], in [9], in test [10] and in test [14] was “inactive” each time. Moreover, in test [15], the outcome was inactive.

For `COc1cccc(-c2nc(NCCNC(C)=O)c3ccccc3n2)c1`, the Potency in [1] is above 11.4 µM; in [3] it was 2.51 µM (active); in test [6] it was above 46 µM; in [7], above 46 µM; in test [17], 3.98 µM (active); in [12], 31.6 µM (active). Moreover, the Potency in test [13] was 28.2 µM (active). In addition, the activity change, negative = inhibition is -4.33% in test [2] and 8.46% in test [4]. In addition, the activity, negative = inhibition in test [5] is 3.51%. The Potency entry in test [8], in [9], in test [10] and in test [14] was “inactive” in each case. Besides, the outcome in test [15] was inactive.

`Cc1noc(C)c1-c1ccc2ncnc(N3CCC(C(=O)O)CC3)c2c1`: the Potency in [1] is above 11.4 µM; in test [3], 25.1 µM (active); in test [6], above 46 µM; in test [7], above 46 µM; in test [12] it was 25.1 µM (active); in test [13] it was 25.1 µM (active). Besides, the activity change, negative = inhibition in test [2] was 8.06%; in test [4], -4.03%. Further, the activity, negative = inhibition in test [5] was 10.8%. The Potency result in test [8], in [9] and in test [14] was “inactive” in each case. Further, the result in test [15] was inactive.

As to `c1cncc(-c2cc(-n3ccnc3)ncn2)c1`, the Potency in test [1] was above 11.4 µM; in test [3] it was 0.1 µM (active); in test [6], above 46 µM; in test [7], above 46 µM; in [16] it was 1.58 µM (active); in test [12] it was 0.794 µM (active). Further, the Potency in [13] is 0.708 µM (active). The activity change, negative = inhibition in test [2] is -4.01%; in test [4] it was 4.07%. Also, the activity, negative = inhibition in [5] was 14.8%. Also, the Potency entry in test [8], in test [9], in test [10] and in test [14] was “inactive” throughout. Also, the outcome in test [15] was inactive.

With `N#Cc1cccc(-c2ccc3ncnc(NC4CCNCC4)c3c2)c1`, the Potency is above 11.4 µM in test [1]; 15.8 µM (active) in test [3]; above 46 µM in test [6]; above 46 µM in [7]; 12.6 µM (active) in [12]; 14.1 µM (active) in [13]. Besides, the values for the activity change, negative = inhibition in test [2] and in test [4] were -6.77% and 3.08%, respectively. For the same compound, the activity, negative = inhibition in test [5] was -3.89%. For the same compound, the Potency entry in test [8], in [9] and in [14] was “inactive” in each case. For the same compound, the result in test [15] was inactive.
